Source: PubChem BioAssay
OTUD3 inh: inhibitors of human OTUD3 deubiquitinase; OTU domain-containing protein 3 (Homo sapiens), Q5T2D3; purified OTUD3, Ub-rhodamine fluorescence, 2 h; inhibition, % at 25 µM; actives 0.7% (n = 47,000)
USP28 inh: inhibitors of human USP28 deubiquitinase | Ubiquitin carboxyl-terminal hydrolase 28 (Homo sapiens), Q96RU2 | purified USP28, Ub-rhodamine cleavage fluorescence, 30 min | inhibition, % at 25 µM | actives 3% (n = 47,000) | AID 1645857, 2021
USP30 inh: inhibitors of human USP30 deubiquitinase; Ubiquitin carboxyl-terminal hydrolase 30 (Homo sapiens), Q70CQ3; purified USP30, Ub-rhodamine cleavage fluorescence; inhibition, % at 25 µM; actives 5.3% (n = 47,000); AID 1645860, 2021
Target sequence (Q70CQ3 whole entry, looked up): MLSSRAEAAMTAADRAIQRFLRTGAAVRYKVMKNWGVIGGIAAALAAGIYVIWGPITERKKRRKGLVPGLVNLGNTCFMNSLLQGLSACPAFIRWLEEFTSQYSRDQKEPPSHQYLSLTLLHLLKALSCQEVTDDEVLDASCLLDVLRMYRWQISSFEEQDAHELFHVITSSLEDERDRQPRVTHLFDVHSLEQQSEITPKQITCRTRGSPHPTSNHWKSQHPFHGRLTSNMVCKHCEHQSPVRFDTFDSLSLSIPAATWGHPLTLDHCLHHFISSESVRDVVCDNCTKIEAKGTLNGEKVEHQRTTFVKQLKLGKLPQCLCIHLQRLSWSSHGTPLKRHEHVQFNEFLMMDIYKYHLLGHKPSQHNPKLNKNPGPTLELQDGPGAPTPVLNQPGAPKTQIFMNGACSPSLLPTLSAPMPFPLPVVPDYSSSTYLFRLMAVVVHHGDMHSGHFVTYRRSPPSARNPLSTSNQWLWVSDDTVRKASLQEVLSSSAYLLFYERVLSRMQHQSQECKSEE
USP17 block: inhibitors of human USP17 deubiquitinase; Ubiquitin carboxyl-terminal hydrolase 17-like protein 5 (Homo sapiens), A8MUK1; purified USP17, Ub-rhodamine cleavage fluorescence, 3 h; inhibition, % at 50 µM; actives 6.5% (n = 47,000)
* marks the source's active call; other numbers are inactive results; / = not tested or not shown. A selection: hits, their analogues and other compounds. The true share with any hit is near 11%. Cut-off read from the data, not from the text of the source: active = inhibition above about 30%; inactive = the rest.

SMILES	OTUD3 inh	USP28 inh	USP30 inh	USP17 block
O=C(CN1CCn2c(cnc2C(F)(F)F)C1=O)Nc1ccccc1Cl	16.4	14.1	19.0	9.5
CC1=C(c2ccc(F)cc2)S(=O)(=O)N=C1Nc1cccc(F)c1	0.6	1.4	9.5	-45.1
COc1ccccc1CN1C(=O)c2nc3ccccc3n2CC1(C)C(=O)NC1CCCC1 (stereo not drawn)	11.1	9.6	30.3*	-2.1
Cc1ccc(-c2cc3nccc(C4CCCNC4)n3n2)cc1 (stereo not drawn)	-1.0	39.6*	12.5	1.3
COc1ccc(-n2ncc(C(=O)N3CCN(c4cc(C)ccc4C)CC3)c2C2CCNCC2)cc1	19.9	10.9	30.5*	-18.3
CC(=O)N1CC[C@@]2(C(=O)Nc3ccccc3)CCN(S(=O)(=O)c3ccccc3)CC[C@@H]12	-4.7	-5.2	-25.1	-11.6
O=C(Cn1c(=O)n(Cc2ccc(F)cc2)c(=O)c2sccc21)Nc1cccc(Cl)c1	-7.8	0.0	27.9	65.0*
CN(Cc1ccccc1)S(=O)(=O)c1ccc2[nH]c(=O)[nH]c2c1	-2.3	1.6	25.5	37.4*
O=C(Cc1ccc(F)cc1)N1CCC(Cc2nc(-c3cnccn3)no2)CC1	-0.1	-15.7	-4.4	0.1
COc1ccccc1-c1noc2ncnc(N(Cc3ccco3)CC3CCCO3)c12 (stereo not drawn)	20.7	16.7	36.1*	18.1
Cc1ccc(NC(=O)CSc2nnc(Cc3cccc4ccccc34)n2C)c(C)c1	12.0	48.9*	27.1	38.8*
CCOc1cc(C2c3c(oc4ccccc4c3=O)C(=O)N2c2nc3ccc(C)cc3s2)ccc1O (stereo not drawn)	0.7	8.2	34.7*	22.5
CCc1ccc(NC(=O)CSc2cn(Cc3cccc(F)c3)c3ccccc23)cc1	3.8	11.6	2.7	-3.3
CCc1ccc(NC(=O)CN2CCN(c3nc4ccccc4s3)CC2)cc1	7.9	8.3	-2.0	-7.3
Cc1ccc(CC(=O)N2CCCC(c3nn(C)c4nccnc34)C2)cc1 (stereo not drawn)	-0.7	1.3	-7.4	-2.8
O=C(CC(NCc1ccco1)C(=O)O)Nc1ccccc1Cl (stereo not drawn)	-8.4	-10.2	-11.7	4.8
CC(/C=C/C(=O)NO[C@@H]1O[C@H](CO)[C@@H](O)[C@H](O)[C@H]1O)=C\C(C)C(=O)c1ccc(N(C)C)cc1 (stereo partly drawn)	1.7	17.9	19.4	42.7*
CC(C)=CCC[C@](C)(O)[C@H]1CC[C@]2(C)[C@@H]1CC[C@@H]1[C@@]3(C)CCC(=O)C(C)(C)[C@@H]3CC[C@]12C	8.9	8.7	22.8	15.2
N#Cc1cccc(CSc2nnc3c4ccccc4nc(-c4ccco4)n23)c1	-18.7	-8.9	-93.3	7.7
COc1ccccc1NC1c2ccccc2C(=O)N1Cc1ccccc1Cl (stereo not drawn)	-5.6	-12.9	-13.0	-11.4
CC(C)OCCCN1C(=O)C2C(C(=O)Nc3ccc(Oc4ccccc4)cc3)C3C=CC2(O3)C1C(=O)NC1CCCCC1 (stereo not drawn)	32.7*	18.1	12.9	50.7*
COc1ccc(/C=C2\CC(=O)c3ccccc3C2)c(OC)c1	8.0	14.0	-15.9	5.0
COc1cc(NC(=O)Cn2nc(C(C)C)c(-c3cc(C)no3)cc2=O)cc(OC)c1	11.9	38.2*	32.0*	30.7*
Cc1cccc(OCC(=O)Oc2ccc(-n3cnnn3)cc2)c1C	1.7	1.1	-1.9	-0.1
CCOc1ccc(N(CC(=O)NC2CCCCC2)C(=O)CCC(=O)Nc2ccccn2)cc1	3.0	2.7	18.0	2.8
SMILES	OTUD3 inh	USP28 inh	USP30 inh	USP17 block
CCn1c(SCc2nc(N)c3ccccc3n2)nc2ccccc21	16.4	41.8*	38.7*	54.1*
COc1ccc(CNC(=O)c2cc(CN3CCOCC3)on2)cc1	-6.8	-10.9	-8.2	-9.8
CSc1cccc(NC(=O)C2CCN(S(=O)(=O)Cc3ccccc3)CC2)c1	-8.8	-0.6	-10.8	-3.1
Cc1ccc(NC(=O)Cc2nnc3c(-c4nc(C5CC5)no4)cccn23)cc1	17.7	28.8	36.1*	52.0*
COc1ccc(-c2cc3c(=O)n(CC(=O)Nc4ccccc4C)ccn3n2)cc1	10.2	5.7	31.1*	36.4*
N#Cc1c(SCCO)nc(N2CCCC2)c2c1CCCC2	-6.3	61.5*	4.3	6.6
CC(=O)Nc1cc2cc(-n3cccc3)ccc2oc1=O	0.3	9.5	-7.2	59.1*
CC(C)N1CCN(c2ccc3ccc(C(=O)N4CCCCC4)cn23)CC1	-20.8	-19.6	-52.0	-22.7
CC1(C)C(=O)CC[C@@]2(C)C1CC[C@]1(C)C2CC[C@@H]2[C@H]3[C@H]4OC[C@@]3(CCC4(C)C)CC[C@]21C (stereo partly drawn)	8.7	4.0	30.5*	13.4
Cc1cccc(C(=O)N2CCc3cc(-c4nc(NC(=O)CN5CCCCCC5)sc4C)ccc32)c1	-14.6	1.4	-12.6	16.7
CSc1ccc(NC(=O)CCc2cccc3[nH]ccc23)cc1	-6.2	3.9	-21.0	-3.7
Cc1c(CC(=O)N2CCN(c3ncccn3)CC2)c(=O)oc2cc(O)ccc12	6.7	-3.5	-8.7	62.6*
O=C(CCN1C(=O)c2cccnc2Sc2ccccc21)NCC1CCCO1 (stereo not drawn)	13.2	9.0	22.4	2.3
COCCCNC(=O)c1ccc(Cn2c(=O)c3ccccc3n(CC(=O)Nc3ccc(OC)cc3)c2=O)cc1	-0.1	5.1	5.7	66.5*
Cc1ccc(C(=O)Nc2ccc(S(=O)(=O)N3CCCC3)cc2)cc1Br	9.7	77.5*	45.3*	14.9
CCn1c(=O)c2ccccc2n(Cc2nc(-c3cccc(OC)c3)no2)c1=O	-0.7	-2.7	-39.0	4.9
COc1cccc(C(=O)N2CCN(c3nc(C)cc(N4CCN(C)CC4)n3)CC2)c1OC	9.9	7.3	8.2	10.3
Cc1ccc(Nc2nc(C(=O)N3CCCC3)cc3occc23)cc1Cl	-6.5	0.0	-85.2	18.7
O=C(Cn1cnc2cc([N+](=O)[O-])ccc2c1=O)c1c[nH]c2ccccc12	-10.7	13.3	-71.9	19.7
CC(=O)N1[C@@H](CNC(=O)c2ncccc2C)C[C@@]2(C)[C@@H](O)CCCC[C@@H]12	-2.4	-10.7	-10.4	-2.8
O=C(Cn1cnc2ccccc2c1=O)NC(c1ccccc1)c1ccccc1	5.5	13.8	33.0*	17.9
Clc1snnc1CN1CCOC(Cn2cccn2)C1 (stereo not drawn)	-8.8	-17.6	-18.8	-16.5
O=C(NC1CCN(Cc2ccccc2)CC1)c1ccc(Cn2c(=O)c3ccccc3n(Cc3ccccc3F)c2=O)cc1	10.5	13.1	34.0*	15.7
CCN1CCN(c2ncc3c(=O)n(CCc4ccc(OC)c(OC)c4)ccc3n2)CC1	2.7	0.1	14.3	3.7
Cn1ccc(C(=O)N2CCCC3(COCCN(c4cccnc4)C3)C2)n1 (stereo not drawn)	0.0	-8.5	-0.4	-6.2
COc1ccc(C)cc1NC(=O)/C=C/c1ccc(F)cc1	0.5	-10.2	-2.3	-0.3
